“And” between values parts separate entries of the source, which are not always exact repeats. Identical values can stand only once. Hit rate of the full screen: of about 16,000 compounds, about 5,700 (36%) were called active. About 24% were inconclusive and are not listed. Calls come from the whole dose curve; as a rule, active = well fitted curve in the direction sought with a large enough effect; inconclusive = small, poorly fitted or top-dose-only effect, or effect the other way; inactive = no such curve, though single readings can be large or run the other way. The list shows a part of the results. Some compounds were tested as several samples or in several runs, with calls that do not always agree.
What follows are molecules tested against Cytochrome P450 1A2 (Homo sapiens) (UniProt P05177) (assay: Cytochrome panel assay with activity outcomes). Conditions: recombinant CYP, pro-luciferin dealkylation, luminescence, p450-cyp1a2; series mostly up to 57.1 µM.
Chain of Cytochrome P450 1A2 (Homo sapiens) (P05177 whole entry, looked up): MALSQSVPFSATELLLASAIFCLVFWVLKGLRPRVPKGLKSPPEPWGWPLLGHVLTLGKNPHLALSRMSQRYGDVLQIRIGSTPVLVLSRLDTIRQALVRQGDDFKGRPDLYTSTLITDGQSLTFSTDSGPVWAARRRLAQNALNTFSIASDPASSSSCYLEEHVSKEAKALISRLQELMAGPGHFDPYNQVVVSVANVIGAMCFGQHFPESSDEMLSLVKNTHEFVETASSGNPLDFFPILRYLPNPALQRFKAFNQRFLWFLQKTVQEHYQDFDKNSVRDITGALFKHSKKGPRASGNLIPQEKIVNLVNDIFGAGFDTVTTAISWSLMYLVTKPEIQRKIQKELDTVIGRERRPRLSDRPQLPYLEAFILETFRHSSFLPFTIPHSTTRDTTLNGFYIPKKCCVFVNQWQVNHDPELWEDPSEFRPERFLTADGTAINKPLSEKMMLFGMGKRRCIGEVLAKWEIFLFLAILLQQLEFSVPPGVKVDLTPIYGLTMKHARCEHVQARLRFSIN
% is set by controls: 0 for no effect and ±100 for the full control effect.

SMILES	AC50	activity, negative = inhibition
CCn1c(SCC(=O)N2CCN(S(=O)(=O)c3ccccc3)CC2)nnc1-c1cccs1	inactive	
O=[N+]([O-])c1ccc(Nc2nc3ccccc3s2)cc1		-20% [at 11.4 µM] (inactive)
CN1CCC[C@@H]1CCO[C@](C)(c1ccccc1)c1ccc(Cl)cc1	inactive	
COc1ccccc1-c1nccc(NCc2cccc(C)c2)n1	0.631 µM (active)	
O=C(Nc1ccc2c(c1)OCCO2)c1cccc2nc3ccccc3nc12	2 µM (active)	
O=C(O)CCCC[C@H]1CCSS1	inactive	
Oc1[nH]c2ccccc2c1/C=N/c1nccs1	0.251 µM (active)	
Cc1nc(SCC(=O)Nc2c(C)nn(C)c2C)c2cnn(-c3ccccc3)c2n1	inactive	
CN(C)c1nc(-c2ccoc2)nc2ccccc12	0.501 µM (active)	
Cc1ccccc1S(=O)(=O)c1c(C)cc(-c2ccccc2)[nH]c1=O	inactive	
COc1cc(C)c(Br)cc1S(=O)(=O)NCc1ccccc1	10 µM (active)	
CC(C)CN1CC[C@@]2(CCCN(C(=O)c3csnn3)C2)C1	inactive	
O=C(O)[C@@H]1[C@H](C(=O)O)[C@H]2C(=O)C=C[C@H]1N2Cc1ccccc1		-3.91% [at 2.29 µM] (inactive)
C#C[C@H](N)CCC(=O)O	inactive	
CCOc1cc2[nH]c(=O)n(CCC(=O)NCc3ccc(OC)cc3)c(=O)c2cc1OCC	inactive	
CCc1cccc(N(C)C(N)=Nc2cccc3ccccc23)c1	inactive	
CC12c3ccccc3C(c3ccccc31)C1C(=O)N(Cc3cccnc3)C(=O)C12 (stereo not drawn)	inactive	
COc1ccc(C(NC(=O)c2ccc(-c3ccccc3)cc2)c2ccccc2)cc1 (stereo not drawn)	inactive	
CC(=O)c1cc(NC(=O)c2ccccc2)c(=O)oc1/C=C/N(C)C	12.6 µM (active)	
NCCCCNCCCN	inactive and 31.6 µM (active)	
Cc1cnc(CNc2nc(-c3ccc(N(C)C)cc3)nc3ccccc23)cn1	3.16 µM (active)	

SMILES	AC50	activity, negative = inhibition
O=C(O)CCc1nc(-c2ccccc2-n2cccc2)no1		-17.3% [at 2.29 µM] (inactive)
O=C(Cc1ncc(C(F)(F)F)cc1Cl)Nc1cccc(Br)c1	17.8 µM (active)	
COc1ccc(-c2csc(NC(=O)Cn3nc(C)cc3C)n2)cc1	3.16 µM (active)	
COc1ccc(Oc2ncc3nc(-c4cc(F)cc(F)c4)c(=O)n(C)c3n2)cc1	3.16 µM (active)	
CC(C(=O)NCc1ccc2c(c1)OCO2)N1c2cccc3cccc(c23)S1(=O)=O (stereo not drawn)	1.78 µM (active)	
C=CCSC[C@@H]1Nc2cc(Cl)c(S(N)(=O)=O)cc2S(=O)(=O)N1	inactive	
CCCCn1c(SCC(=O)N2CCCC2)nc2c1c(=O)n(C)c(=O)n2C	inactive	
COc1cccc([C@H]2Oc3ccc(OC)cc3/C(=N\O[C@@H](C)c3cn([C@H](CO)Cc4ccccc4)nn3)[C@@H]2O)c1		-7.2% [at 11.4 µM] (inactive) and -11.9% [at 11.4 µM] (inactive)
CCCCOc1ccc(C(=O)N/C(=C\c2cccc([N+](=O)[O-])c2)C(=O)OCCC)cc1	inactive	
CCCN(CCC)CCNC(=O)C1CCCN(S(=O)(=O)c2ccc3c(c2)oc(=O)n3C)C1 (stereo not drawn)	inactive	
COCCn1c(=O)c(CCc2ccccc2)nc2cnc(OC)nc21	10 µM (active)	
Cc1nc(SCC(=O)Nc2ccc(N3CCOCC3)cc2)nc(C)c1C	inactive	
COc1ccc(CNc2nc(-c3cccc(C#N)c3)nc3ccccc23)c(OC)c1	2.51 µM (active)	
CCSC(=N)N	inactive	
COCCNC(=O)CCn1nc(-c2ccc(Cl)cc2)ccc1=O	inactive	
COc1ccc(-c2c(C)oc3c(CN4CCN(CCO)CC4)c(O)ccc3c2=O)cc1OC	inactive	
CC(C(=O)Nc1cccnc1)N1C(=O)C2C3C=CC(C3)C2C1=O (stereo not drawn)	inactive	
N#C/C(=C(/O)CN1CCCCC1)c1nc(-c2ccc(Cl)cc2)cs1	6.31 µM (active)	
CCc1ccc(C2=Nn3c(nnc3-c3cccs3)SC2)cc1	3.55 µM (active)	
O=c1c(-c2ccc(O)cc2)coc2cc(O)cc(O)c12	5.01 µM (active)	
CCNc1ncc2nc(-c3cccs3)c(=O)n(CCc3ccccc3)c2n1	10 µM (active)	

SMILES	AC50	activity, negative = inhibition
COc1ccc(NC(=O)CSc2nc(-c3ccc(C)cc3)cc(C(F)(F)F)c2C#N)cc1	inactive	
COc1cccc(-c2nccc(NCc3cccs3)n2)c1	0.2 µM (active)	
CCN(CC)CCCCCCCCOC(=O)c1cc(OC)c(OC)c(OC)c1	inactive	
CCOC(=O)N/N=C\c1ccc([N+](=O)[O-])o1	12.6 µM (active)	
COCCNc1nc(SCc2ccccc2)nc2sc3c(c12)CCC3	1 µM (active)	
CS(=O)(=O)c1ccc(Cn2c3c(c4cc(F)cc(F)c42)CCC[C@H]3CC(=O)O)cc1	inactive	
CC(C)(Oc1ccc(Cl)cc1)C(=O)Nc1cccnc1	2 µM (active)	
COc1cccc(C(=O)N2N=C(c3cccc(OC)c3)CC2(O)C(F)(F)F)c1 (stereo not drawn)	14.1 µM (active)	
CSc1cc2c(cc1C(F)(F)F)N(C(=O)Nc1cccnc1)CC2	0.000794 µM (active)	
OCCNc1ncnc2nc[nH]c12		-5.82% [at 11.4 µM] (inactive)
COC(=O)C/C=C1\c2ccccc2[C@H](OC)[C@H]1C		-6.47% [at 11.4 µM] (inactive)
CCc1noc(N)c1C(=O)Nc1ccc(F)c(Cl)c1	4.47 µM (active)	
CN(C)Cc1ccc(-c2cc3onc(-c4ccccc4)c3c(=O)n2C)cc1		-13.3% [at 11.4 µM] (inactive)
COc1ccc(NC(=O)N2CCCC3(CCN(C(=O)c4cccc(F)c4)CC3)C2)cc1	inactive	
S=C1N[C@H](c2ccccc2)N[C@H](c2ccccc2)S1	3.16 µM (active)	
N#Cc1cccc(-c2nccc(-n3ccnc3)n2)c1	0.2 µM (active)	
Cc1ccc2nc(SCC(=O)c3ccc4c(c3)OCO4)[nH]c2c1	1 µM (active)	
Cc1ccccc1-c1ccc2ncnc(NCc3cccs3)c2c1	2.51 µM (active)	
COc1ccc(NC(=O)c2ccc(-c3ccc(-c4noc(C)n4)cc3C)cc2)cc1N1CCN(C)CC1	inactive	
CO/N=C(\C(=O)N[C@@H]1C(=O)N2C(C(=O)O)=C(COC(C)=O)CS[C@@H]12)c1csc(N)n1	inactive	
COc1ccc(OC)c(C(=O)CN2C(=O)NC(C)(c3ccccc3)C2=O)c1 (stereo not drawn)	inactive	

Reference: PubChem BioAssay AID1851 (National Center for Advancing Translational Sciences (NCATS), 2009)
